# Compound activity deposited in PubChem BioAssay by National Center for Advancing Translational Sciences (NCATS).
# ATXN2 expr inh: reduces ATXN2 reporter expression in HEK-293 cells. 0.72% of 360,000 active. AID 1745845. HEK-293 ATXN2-luciferase reporter, luminescence, 24 h. Potency, µM (doses to about 57 µM), without a hit: at the highest dose activity change, negative = inhibition, actives largely listed as inhibitors; also: % is scaled to controls: 0 for no effect and ±100 for the full control effect; nearly all actives have a fitted effect of over 55% in size
#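 qHTS (up to 57 uM final) was run with 24 h compound exposure of reporter cells at 37 °C. Each well was multiplexed: SteadyGlo luminescence measured ATXN2-luciferase expression after a fluorogenic Gly-Phe-AFC viability readout (25 uM final).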
# HT1080NT lethal: kills 2HG-producing HT-1080-NT fibrosarcoma cells; HT-1080-NT fibrosarcoma viability, CellTiter-Glo ATP luminescence, 48 h; Potency, µM (doses to about 46.1 µM), for inactives: at the highest dose activity, negative = less viability, hits mostly cytotoxic; 1.6% of 360,000 active; AID 686970;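 also: NT is the 2HG producing partner of a matched IDH1 knockdown line; 0% = DMSO-treated cells and -100% = media-only wells without cells; nearly all actives have a fitted effect of over 55% in size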
#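 Compounds were tested in concentration-response format on HT-1080-NT cells for 48 hours at 37 degrees C. Cell viability came from CellTiter-Glo luminescence; curves were classified by r2, response magnitude and activity.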
# TGFb SMAD3 inh: TGF-b pathway inhibition. HepG2 CAGA-GFP TGF-b/SMAD3 reporter, GFP fluorescence, 18 h; TGF-beta stimulated, 500 pg/mL final. Potency, µM (titrated, usually from 46.1 µM), for inactives: at the top dose activity, negative = inhibition, hits mostly inhibitors. 1.2% of 410,000 active; also: % is scaled to controls: 0 for no effect and ±100 for the full control effect; nearly all actives have a fitted effect of over 65% in size
#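 GFP signal (ex488/em500-530) from TGF-beta-stimulated HEPG2 CAGA-GFP cells, 500 pg/mL final, 18 h at 37 degrees C in DMEM plus 1% FBS, normalized to unstimulated and DMSO-stimulated controls.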
# HepG2 viability: counter-screen for TGF-b inhibitors: cytotoxicity in HepG2 cells; AID 588856; 0.76% of 410,000 active; Potency, µM (top dose mostly 46.1 µM), inactives show top-dose activity change, negative = cytotoxicity, hits mostly cytotoxic; HepG2 CAGA-GFP viability, ATP luminescence, 18 h
#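 CellTiter-Glo luminescence gave cytotoxicity after 18 hours at 37 degrees C. The cells were HepG2 CAGA-GFP in 1% FBS DMEM, stimulated with 500 pg/mL TGF-beta after compound addition. %Activity was normalised to no-cell wells (complete cell-killing) and DMSO (no toxicity), and curves were fitted and classified.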
# HT1080 IDH1KD tx: HT-1080 IDH1 knockdown cell toxicity (counter line) | HT-1080 IDH1 knockdown viability, ATP luminescence, 48 h | Potency, µM (doses to about 46.1 µM), for the others: at the top dose activity, negative = toxicity, actives largely listed as cytotoxic | 2% of 360,000 active | AID 686971;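 also: 0% = DMSO wells and -100% = cell-free medium wells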
#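 Knockdown cells (IDH1KD HT-1080) received compounds 2 h after plating at 750 cells/well and were kept 48 h at 37 °C in 5% FBS RPMI. A CellTiter-Glo luminescence read gave % activity for curve fitting.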
# ATXN viability: reduces viability in counter-screen for ATXN expression inhibitors. 0.49% of 400,000 active. S2 cells (HEK-293 line with an ATXN2-luciferase reporter) viability, CellTiter-Fluor protease fluorescence, 24 h. Potency, µM (titrated, usually from 56.7 µM), most hits filed as cytotoxic; also: nearly all actives have a fitted effect of over 40% in size
# An asterisk follows results filed as active; i = inactive; ? = inconclusive; · = no result shown; ! = a repeat was not active; [ ] = another dose, or the depositor's remark. Most compounds without a hit are left out; they make up all but 3.8% or so of the library. Calls follow the shape of the dose curve; as a rule, active = well fitted curve in the direction sought with a large enough effect; inconclusive = small, poorly fitted or top-dose-only effect, or another doubt; inactive = no such curve, though single readings can be large; an effect the other way counts as inactive or inconclusive. Potency is read from the fitted curve at half-maximal effect.
SMILES,ATXN2 expr inh,HT1080NT lethal,TGFb SMAD3 inh,HepG2 viability,HT1080 IDH1KD tx,ATXN viability
CCC(C)NC(=O)c1sc2nc(C)c(C(=O)Nc3ccc(Cl)cc3)c(-c3ccc(Br)cc3)c2c1N (stereo not drawn),2%,·,20%,17%,·,i
O=c1c2cc(NC(=S)NCCN3CCCCCC3)ccc2nc2n1CCCCC2,-16%,-3%,-1%,-1%,-3%,i
[O-][N+](=NC1C=Cc2ccccc21)C1C=Cc2ccccc21 (stereo not drawn),·,·,-3%,-8%,·,·
O=C(/C=C/c1cccs1)Nc1ccc(Br)cn1,27%[11.3 µM],0.12µM*,?,19%,0.18µM*,?
COc1cccc(/C=C2/Sc3ccc(C(=O)NCCCN4CCCC4)cc3NC2=O)c1,·,6%,?,-110%,2%,?
O=C(CSc1nc(-c2cccs2)nc2cc(=O)[nH]n12)Nc1cccc(C(F)(F)F)c1,3%,·,-4%,-9%,·,i
COCCN1CCN(C(=O)c2ccc3nc(Cc4ccc(OC)c(OC)c4)oc3c2)CC1,-2%,7.3µM*,-2%,6%,-10%,i
CC(C)n1cc(CN2CCC(C(=O)Nc3ccc(Oc4ccccc4F)cc3)CC2)cn1,?,?,?,-42%,21µM*,i
O=[N+]([O-])c1ccc(COc2ccc(-c3[nH]ncc3-c3ccccc3)c(O)c2)cc1,-39%,?,?,-65%,?,?
Cc1cc(-c2ccccc2)nc(N/N=C/c2ccc(O)cc2O)n1,?,?,?,-26%,2.1µM*,?
CC1(Cc2cc(Cl)ccc2C(F)(F)F)C(=O)Nc2cc(C(F)(F)F)ccc21 (stereo not drawn),-19%,?,?,18µM*,21µM*,?
COc1ccc2nc(NC(=O)c3nc(S(=O)(=O)Cc4ccccc4)ncc3Cl)sc2c1,·,·,7.9µM*,10µM*,·,·
COC(=O)c1cc(-c2c(-c3cc(OC)c(OC)c(OC)c3)noc2C)cc([N+](=O)[O-])c1,-1%,-2%,?,20%,-8%,i
COc1ccc(CN2CCOc3ccc(CN4CCC(Oc5cccnc5)CC4)cc3C2)c(F)c1,·,·,·,·,·,i
Cc1cc([N+](C)(C)C)cc(C)c1/C=C/c1ccnc2ccccc12,·,·,-12%,-15%,·,·
O=CN1CCCN(C(=O)c2cc(NC(=O)c3ccccc3)cc3ncn(C4CCCC4)c23)CC1,·,·,·,·,·,i
CCSc1nc(-c2ccccc2)nc(C(Cl)Cl)n1,?,?,5.6µM*,7.1µM*,?,?
N=C1SC(c2ccccc2)C(=O)N1c1ncc(Cc2ccccc2Cl)s1 (stereo not drawn),18µM*,-8%,?,-1%,-7%,·
CCOC(=O)c1sc(N(Cc2ccccc2)C(=O)CCl)nc1C,42%,?,?,-173%,18µM*,i
Cc1ccc(S(=O)(=O)N2CCCCC2CCNC(=O)C(=O)NCc2ccccc2C)cc1 (stereo not drawn),-35%,21µM*,?,-21%,16µM*,i
Cc1cc(NC(=O)CSc2nc(-c3cccs3)nc3ccccc23)no1,-19%,5.8µM*,-23%,-9%,5.2µM*,?
CCCCCCSc1nsc(NC(=O)CC(C)C)n1,29%,?,?,-20%,15µM*,i
COc1ccccc1C1=NOC(COc2ccc3c(C)cc(=O)oc3c2)C1 (stereo not drawn),-8%,0.92µM*,?,-12%,0.73µM*,i
COc1ccc(C2=Nc3ccccc3NC(=O)C2N(Cc2ccc(F)cc2)C(=O)c2ccco2)cc1 (stereo not drawn),4%,?,?,-31%,?,?
CCCCCCCCCCCCCCCCn1cc[n+](C)c1,14µM*!,16µM*,11µM*,-103%,21µM*,20µM*
COCCCNC(=O)c1ccc(Cn2c(=O)c3ccccc3n(Cc3cc(C)ccc3C)c2=O)cc1,-12%,-2%,-10%,-22%,-5%,i
